Measurements reported in PubChem BioAssay AID743101 (Vanderbilt Specialized Chemistry Center, 2013).
Active and inactive are the calls of the source.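 How the source made its calls: active means calcium signal above 60% of the peak acetylcholine response at the M5 receptor, called a positive modulator; inactive means the rest.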

What follows are compounds tested against Muscarinic acetylcholine receptor M4 (Homo sapiens) (UniProt P08173) (assay: human M4 receptor activity of M5 PAM candidates, counter-screen for M5 PAM project, cell-based, CHO-K1 hM4/Gqi5, Fluo-4 calcium flux, ACh EC20 (AID 743101)). Details: Fluo-4, ACh EC20, at 30 µM (top of the series).
Chain of Muscarinic acetylcholine receptor M4 (Homo sapiens) (P08173 whole entry, looked up): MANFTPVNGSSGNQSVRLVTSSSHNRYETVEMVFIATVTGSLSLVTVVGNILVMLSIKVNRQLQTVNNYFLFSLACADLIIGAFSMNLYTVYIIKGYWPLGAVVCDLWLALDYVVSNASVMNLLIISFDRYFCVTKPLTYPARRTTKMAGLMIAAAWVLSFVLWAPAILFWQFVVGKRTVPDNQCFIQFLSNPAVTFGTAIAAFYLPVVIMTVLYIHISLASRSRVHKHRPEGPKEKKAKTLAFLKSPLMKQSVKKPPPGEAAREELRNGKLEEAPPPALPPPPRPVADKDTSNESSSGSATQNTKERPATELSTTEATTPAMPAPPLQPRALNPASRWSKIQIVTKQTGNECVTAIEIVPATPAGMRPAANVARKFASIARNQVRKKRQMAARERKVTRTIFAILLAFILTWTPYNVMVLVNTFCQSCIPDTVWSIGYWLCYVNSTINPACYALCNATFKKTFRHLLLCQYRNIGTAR
`CCN(Cc1ccccc1C(F)(F)F)C(=O)C1(F)CCN(S(=O)(=O)c2ccc3[nH]ncc3c2)CC1` was tested, and the outcome was “inactive”.
In the case of `CCN(Cc1ccccc1)C(=O)C1CCN(S(=O)(=O)c2ccc3[nH]ncc3c2)CC1`, the outcome was “inactive”.
With `CCN(C(=O)C1CCN(S(=O)(=O)c2ccc(OC)cc2)CC1)[C@H](C)c1ccccc1` the outcome was “inactive”.
With `CCN(Cc1ccccc1)C(=O)C1CCN(S(=O)(=O)c2ccc3c(c2)OCCO3)CC1` the outcome was “inactive”.
For `CCN(Cc1ccccc1Cl)C(=O)C1CCN(S(=O)(=O)c2ccc3[nH]ncc3c2)CC1`, the outcome was “inactive”.
For `CCN(Cc1ccccc1C(F)(F)F)C(=O)C1CCN(S(=O)(=O)c2ccc3[nH]ncc3c2)CC1`, the outcome was “inactive”.
With `CCCN(Cc1ccccc1C(F)(F)F)C(=O)C1CCN(S(=O)(=O)c2ccc3[nH]ncc3c2)CC1` the outcome was “inactive”.
With `CCN(C(=O)C1CCN(S(=O)(=O)c2ccc(-n3cccn3)cc2)CC1)[C@H](C)c1ccccc1` the outcome was “inactive”.
For `CCN(Cc1ccccc1C(F)(F)F)C(=O)C1CCN(S(=O)(=O)c2ccc3cn[nH]c3c2)CC1`, the outcome was “inactive”.
In the case of `CCN(Cc1ccccc1)C(=O)C1CCN(S(=O)(=O)c2ccc3cn[nH]c3c2)CC1`, the outcome was “inactive”.
In the case of `CCN(C(=O)C1CCN(S(=O)(=O)c2ccc3[nH]ncc3c2)CC1)[C@H](C)c1ccccc1`, the outcome was “inactive”.
